Compounds with a hit are over-represented: about 6.2% of the library has one in this group of screens.
FMDV antiviral = blocks foot and mouth disease virus | Potency, µM (top dose mostly 57.9 µM), usual class: inhibitors | FMDV antiviral cell-based qHTS | 410,000 tested, 1.2% active | AID 1159524; calls by dose curve; tested in HEK293T cells; also: read-out not given here; nearly all actives have a fitted effect of over 45% in size
HCMV antiviral = inhibitors of human cytomegalovirus; HFF cells, HCMV-luciferase reporter, 72 h; stronger effect = lower value; activity change, negative = inhibition, % at 57.5 µM; 410,000 tested, 4.5% active; AID 1259415; in the data active = activity change below about -60%; inconclusive = no clear call, values can overlap the other calls; inactive = above about -39%
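Inhibition of viral replication was scored as loss of reporter luminescence in HFFs infected with HCMV-luciferase (MOI 1 PFU/cell) for 72 h; compounds tested at 2 doses, normalized to buffer and Salinomycin controls.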
LASV entry inh = inhibitors of Lassa virus binding or cell entry; Lassa virus pseudotype entry inhibition, cell reporter; Potency, µM (top dose mostly 37.9 µM), hits mostly inhibitors; 300,000 tested, 1.2% active; AID 540256; calls by dose curve; tested in HEK293 cells; also: nearly all actives have a fitted effect of over 50% in size
Marburg entry inh = Marburg virus entry inhibition. 300,000 tested, 1.8% active. Potency, µM (top dose mostly 37.8 µM), most hits filed as inhibitors. AID 540276. Marburg virus pseudotyped entry inhibition, cell reporter; calls by dose curve; tested in HEK293 cells
Large screens that a line does not name were inactive; ! = not confirmed by another sample.

CC(C)NC(=O)C1(C)CCN1C(=O)C(c1ccccc1)c1ccccc1 (stereo unspecified)	none (no result: LASV entry inh, Marburg entry inh)
CCN(CC)CCn1c(NS(=O)(=O)c2ccc(C)cc2)nc2ccccc21	none
COc1ccc(C(=O)/C=C/Nc2cc(C)ccn2)cc1	LASV entry inh inconclusive, Marburg entry inh 1.26µM
CCOC(=O)CN1C(=O)[C@@]2(CC(C)=CC[C@@H](COc3ccccc3)O2)c2c(Br)cccc21	none (no result: FMDV antiviral, HCMV antiviral, LASV entry inh)
O=C(OCc1ccc(Br)cc1)c1cc([N+](=O)[O-])ccc1N1CCOCC1	none (no result: LASV entry inh, Marburg entry inh)
Cc1cc2c(nc1C)CCCN2Cc1ccccn1	none (no result: FMDV antiviral, LASV entry inh, Marburg entry inh)
CCOC(=O)/C(=C\Nc1cccc(OCc2ccccc2)c1)NC(=O)c1ccccc1	HCMV antiviral -60 (no result: FMDV antiviral, LASV entry inh, Marburg entry inh)
Cc1ccccc1NC(=O)CSc1nnc(-c2cccc(Cl)c2)o1	Marburg entry inh inconclusive
CCn1c(-c2ccccc2F)nc2cc(NC(C)=O)cc(C(=O)NCC3CCOCC3)c21	none (no result: HCMV antiviral, LASV entry inh, Marburg entry inh)
CCCCOc1ccc(S(=O)(=O)Nc2ccc(-c3ccc(N4CCCCC4)nn3)cc2)cc1	none (no result: Marburg entry inh)
C=CCn1c(=O)[nH]c2cc(C(=O)N3CCN(c4ccc(C(C)=O)cc4)CC3)ccc2c1=O	FMDV antiviral 14µM, LASV entry inh inconclusive
CCOC1=C2CN(S(=O)(=O)c3ccc(C)cc3)[C@@H](c3cccs3)C[C@H]2[C@H]2C(=O)N(c3ccccc3)C(=O)[C@H]2C1	none (no result: LASV entry inh, Marburg entry inh)
CCc1ccc(NC(=O)C[n+]2cc(-c3ccc(C)cc3)n3c2CCC3)cc1	FMDV antiviral inconclusive (no result: LASV entry inh, Marburg entry inh)
CN1C2CC(OC(=O)[C@H](CO)c3ccccc3)CC1C1OC12 (stereo partly specified)	none (no result: FMDV antiviral, HCMV antiviral)
CCN1CCN(Cc2cccc(Oc3ccc(Cl)cc3)c2)CC1	LASV entry inh inconclusive, Marburg entry inh inconclusive (no result: FMDV antiviral)
Cc1ccc(N2C(S)=C(C#N)C(=O)NC23CCCCC3)cc1	HCMV antiviral -60
O=C(Cn1cc2c(n1)CCCC2)Nc1cc(C(F)(F)F)ccc1Cl	none
Cc1cc(C(=O)COC(=O)c2cccnc2Cl)c(C)n1CC1CCCO1 (stereo unspecified)	FMDV antiviral inconclusive (no result: LASV entry inh, Marburg entry inh)
COc1ccccc1OCc1ccc(C(=O)NC(C)(C)C)o1	FMDV antiviral inconclusive
CCN1CCN(Cc2ccc(NC(=O)c3ccc(C)c(NC(=O)c4c[nH]c5cc(C(F)(F)F)ccc5c4=O)c3)cc2C(F)(F)F)CC1	FMDV antiviral inconclusive, HCMV antiviral -98 (no result: LASV entry inh, Marburg entry inh)
Cc1nc2ccc(S(=O)(=O)NCC(=O)NCc3ccc(Cl)cc3)cc2s1	HCMV antiviral -69!
CCS(=O)(=O)N1CC2(CN(C(=O)Nc3c(C)noc3C)[C@@H](CO)c3[nH]c4cc(OC)ccc4c32)C1	none (no result: FMDV antiviral, LASV entry inh, Marburg entry inh)
COc1ccc(CCNC(=O)c2cc(Sc3cccc(Cl)c3)nc3ccccc23)cc1OC	FMDV antiviral inconclusive, HCMV antiviral -84, LASV entry inh inconclusive (no result: Marburg entry inh)
CCc1ccc(C(=O)COC(=O)c2cc([N+](=O)[O-])ccc2N2CCOCC2)cc1	LASV entry inh inconclusive, Marburg entry inh 3.2µM
Cc1ccc(CNC(=O)[C@H](C)N2C(=O)N3CCc4c([nH]c5ccccc45)[C@@]3(C)C2=O)cc1	FMDV antiviral inconclusive (no result: LASV entry inh, Marburg entry inh)
O=C(CCS(=O)(=O)c1ccccc1)Nc1ccc(-c2nc3ccccc3s2)cc1	LASV entry inh inconclusive, Marburg entry inh 14µM
Cc1ccccc1Cn1c2ccccc2c2cnn(CC(=O)NCCc3ccccc3)c(=O)c21	HCMV antiviral -96.3, Marburg entry inh inconclusive
Cc1nc(C)c(C(=O)Nc2ncc([N+](=O)[O-])s2)o1	HCMV antiviral inconclusive, LASV entry inh 5.6µM, Marburg entry inh inconclusive
C=CCn1c(-c2ccc(OC)cc2)csc1=Nc1c(C)n(C)n(-c2ccccc2)c1=O	FMDV antiviral 22µM, HCMV antiviral inconclusive
N#CC1=C(SCC(=O)c2ccc(Br)cc2)NC2=C(C(=O)CCC2)[C@H]1c1ccco1	Marburg entry inh 8.9µM (no result: FMDV antiviral, HCMV antiviral, LASV entry inh)
CNC(=O)CN1C(=O)c2cccc3cccc1c23	none
O=C(NCc1ccccc1Cl)c1cnc(N2CCCCC2)c2ccccc12	none (no result: Marburg entry inh)
O=C(Cc1cccs1)N[C@@H]1c2ccccc2CC[C@H]1OCc1ccccc1	HCMV antiviral -99.3 (no result: LASV entry inh, Marburg entry inh)
CC(C)CON=C1C[C@@H](O)[C@@H](O)[C@@H]2[C@H]3C(=O)N(C4CCCCC4)C(=O)[C@@H]3CC[C@H]12	LASV entry inh inconclusive (no result: FMDV antiviral, HCMV antiviral)
O=C(Nc1cccc(-c2cnc3ccccc3n2)c1)c1cccc(NC(=O)c2ccco2)c1	FMDV antiviral inconclusive, LASV entry inh inconclusive, Marburg entry inh 11.6µM
Cc1ccc(Nc2nc(N)nc(CCl)n2)cc1	HCMV antiviral -108, LASV entry inh inconclusive, Marburg entry inh inconclusive
CC1CCN(CC(O)COCCOc2ccc(Br)cc2)CC1 (stereo unspecified)	HCMV antiviral inconclusive
Oc1ccc(/C=N/N=C(c2ccccc2)c2ccccc2)c(O)c1O	HCMV antiviral inconclusive, LASV entry inh inconclusive, Marburg entry inh inconclusive
Cc1cccc(CNCCc2c[nH]c3ccccc23)c1	HCMV antiviral -99.2, LASV entry inh inconclusive, Marburg entry inh 10µM
